Data from the supplement of paper PMC12669032.
Values without a mark were called inactive.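 Rule for the calls: active = AUC reduced over 20% with Padj below 0.05 in at least 2 of 3 replicates; inactive = otherwise.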

The compounds below were run on Akkermansia muciniphila (assay: growth AUC relative to DMSO control (median of replicates) (fraction); higher = more growth (less inhibition), active = hit call of the paper). Conditions: 20 µM; 24 h.
Summary of the method: (§1)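 Gut bacteria were grown singly in mGAM at 37 °C without oxygen, from OD600 0.05, alongside 20 µM compound in 1% DMSO, and OD600 was read each hour for 24 h. Area under the growth curve was normalised to the median of solvent-only wells per plate, or to row and column medians on the industrial chemical plate. The minimum OD was set to 0 beforehand, and the reported value is the median of three biological replicates grown on separate days.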
In the case of `Clc1ccc(Cl)cc1`, the “growth AUC” value is reported as 1.01. In the case of `C#CC(C)(C)NC(=O)c1cc(Cl)cc(Cl)c1`, the “growth AUC” value is reported as 1.06. `CC1CCCCC1NC(=O)Nc1ccccc1` (mixture of isomers) was tested, and the “growth AUC” value was 0.952. For `Cc1ccc(N=CN(C)C=Nc2ccc(C)cc2C)c(C)c1`, the “growth AUC” value was 1.13. In the case of `CC(C)N1C(=O)c2ccccc2NS1(=O)=O`, the “growth AUC” value is reported as 1.21. For `CC1(C)CC/C(=C\c2ccc(Cl)cc2)C1(O)Cn1cncn1` (stereo not drawn), the “growth AUC” value was 0.95. With `CCCN(CCCl)c1c([N+](=O)[O-])cc(C(F)(F)F)cc1[N+](=O)[O-]` the “growth AUC” value was 1.01. With `COC(=O)Nc1nc2ccccc2[nH]1` the “growth AUC” value was 0.927. `Cc1cc(C(F)(C(F)(F)F)C(F)(F)F)ccc1NC(=O)c1cccc(I)c1C(=O)NC(C)(C)CS(C)(=O)=O` was tested, and the “growth AUC” value was 1.06. With `CC(C)OC(=O)Nc1cccc(Cl)c1` the “growth AUC” value was 1.06. For `c1coc(-c2nc3ccccc3[nH]2)c1`, the “growth AUC” value was 1.03. For `COC(=O)c1ccccc1S(=O)(=O)NC(=O)Nc1nc(C)nc(OC)n1`, the “growth AUC” value was 1.1. For `Nc1cc(Cl)ccc1Cl`, the “growth AUC” value was 1.03. In the case of `CCSCc1ccccc1OC(=O)NC`, the “growth AUC” value is reported as 0.874. For `COP(=S)(OC)Oc1ccc([N+](=O)[O-])c(C)c1`, the “growth AUC” value was 0.998. For `CCOC(=O)/C=C(C)/C=C/C[C@@H](C)CCCC(C)C`, the “growth AUC” value was 0.915. With `COc1nn(CSP(=S)(OC)OC)c(=O)s1` the “growth AUC” value was 1.01. In the case of `CCCCOCN(C(=O)CCl)c1c(CC)cccc1CC`, the “growth AUC” value is reported as 1.07. With `COc1ccc(C(c2ccc(OC)cc2)C(Cl)(Cl)Cl)cc1` the “growth AUC” value was 0.973. For `CNC(=O)/C(=N/OC)c1ccccc1Oc1ccccc1`, the “growth AUC” value was 0.883. For `O=C(O)c1ccc(=O)[nH]c1`, the “growth AUC” value was 1.06. In the case of `c1ccc2c(c1)ccc1c3ccccc3sc21`, the “growth AUC” value is reported as 1.03. With `CC1(C)C(/C=C(\Cl)C(F)(F)F)C1C(=O)OC(C#N)c1cccc(Oc2ccccc2)c1` (stereo not drawn) the “growth AUC” value was 0.989. `CNC(=O)Oc1cc(C)cc(C(C)C)c1` was tested, and the “growth AUC” value was 0.995. In the case of `CCOP(=S)(OCC)Oc1cc(Cl)c(SC)cc1Cl`, the “growth AUC” value is reported as 1.01. For `O=[N+]([O-])C(Br)(CO)CO`, the “growth AUC” value was 0.966. `Cc1c(F)c(F)c(COC(=O)[C@@H]2[C@H](/C=C(\Cl)C(F)(F)F)C2(C)C)c(F)c1F` (mixture of isomers) was tested, and the “growth AUC” value was 0.937. For `COP(=S)(OC)Oc1ccc(S(C)=O)c(C)c1` (stereo not drawn), the “growth AUC” value was 0.88. For `CCNc1nc(NCC)nc(SC)n1`, the “growth AUC” value was 1.14. With `CC(C)N(C(=O)SCC(Cl)=C(Cl)Cl)C(C)C` the “growth AUC” value was 1.26. In the case of `CCOP(=S)(OCC)Oc1ccc([N+](=O)[O-])cc1`, the “growth AUC” value is reported as 1.09. `CC(C)[C@@H](Nc1ccc(C(F)(F)F)cc1Cl)C(=O)OC(C#N)c1cccc(Oc2ccccc2)c1` (stereo partly drawn) was tested, and the “growth AUC” value was 1.09. In the case of `Fc1ccc(C2(Cn3cncn3)OC2c2ccccc2Cl)cc1` (stereo not drawn), the “growth AUC” value is reported as 0.955. For `CCCC1COC(Cn2cncn2)(c2ccc(Cl)cc2Cl)O1` (stereo not drawn), the “growth AUC” value was 1.02. `CCOC(=O)C(O)(c1ccc(Cl)cc1)c1ccc(Cl)cc1` was tested, and the “growth AUC” value was 0.996. `CC#Cc1cc(C)nc(Nc2ccccc2)n1` was tested, and the “growth AUC” value was 1.08. For `CC(C)N(Cc1ccccc1)C(=O)C(C)(C)C`, the “growth AUC” value was 1.11. In the case of `O=c1oc2ccccc2c(O)c1C1CC(c2ccc(-c3ccc(Br)cc3)cc2)Cc2ccccc21` (stereo not drawn), the “growth AUC” value is reported as 0.966. In the case of `C[N+](C)(C)CCCl.[Cl-]`, the “growth AUC” value is reported as 1.06.

Each compound was assayed on Bacteroides caccae in the same assay as above. Conditions: 20 µM; 24 h.
Summary of the method: as §1
In the case of `Clc1ccc(Cl)cc1`, the “growth AUC” value is reported as 0.991. In the case of `C#CC(C)(C)NC(=O)c1cc(Cl)cc(Cl)c1`, the “growth AUC” value is reported as 0.964. For `CC1CCCCC1NC(=O)Nc1ccccc1` (mixture of isomers), the “growth AUC” value was 1. For `Cc1ccc(N=CN(C)C=Nc2ccc(C)cc2C)c(C)c1`, the “growth AUC” value was 1.01. In the case of `CC(C)N1C(=O)c2ccccc2NS1(=O)=O`, the “growth AUC” value is reported as 0.999. `CC1(C)CC/C(=C\c2ccc(Cl)cc2)C1(O)Cn1cncn1` (stereo not drawn) was tested, and the “growth AUC” value was 0.976. With `CCCN(CCCl)c1c([N+](=O)[O-])cc(C(F)(F)F)cc1[N+](=O)[O-]` the “growth AUC” value was 0.977. In the case of `COC(=O)Nc1nc2ccccc2[nH]1`, the “growth AUC” value is reported as 1.01. For `Cc1cc(C(F)(C(F)(F)F)C(F)(F)F)ccc1NC(=O)c1cccc(I)c1C(=O)NC(C)(C)CS(C)(=O)=O`, the “growth AUC” value was 1.2. In the case of `CC(C)OC(=O)Nc1cccc(Cl)c1`, the “growth AUC” value is reported as 0.915. With `c1coc(-c2nc3ccccc3[nH]2)c1` the “growth AUC” value was 0.937. In the case of `COC(=O)c1ccccc1S(=O)(=O)NC(=O)Nc1nc(C)nc(OC)n1`, the “growth AUC” value is reported as 1.02. For `Nc1cc(Cl)ccc1Cl`, the “growth AUC” value was 0.993. For `CCSCc1ccccc1OC(=O)NC`, the “growth AUC” value was 1.01. `COP(=S)(OC)Oc1ccc([N+](=O)[O-])c(C)c1` was tested, and the “growth AUC” value was 0.992. `CCOC(=O)/C=C(C)/C=C/C[C@@H](C)CCCC(C)C` was tested, and the “growth AUC” value was 0.985. With `COc1nn(CSP(=S)(OC)OC)c(=O)s1` the “growth AUC” value was 1.01. `CCCCOCN(C(=O)CCl)c1c(CC)cccc1CC` was tested, and the “growth AUC” value was 0.909. For `COc1ccc(C(c2ccc(OC)cc2)C(Cl)(Cl)Cl)cc1`, the “growth AUC” value was 0.92. For `CNC(=O)/C(=N/OC)c1ccccc1Oc1ccccc1`, the “growth AUC” value was 1.01. With `O=C(O)c1ccc(=O)[nH]c1` the “growth AUC” value was 1.02. For `c1ccc2c(c1)ccc1c3ccccc3sc21`, the “growth AUC” value was 0.999. `CC1(C)C(/C=C(\Cl)C(F)(F)F)C1C(=O)OC(C#N)c1cccc(Oc2ccccc2)c1` (stereo not drawn) was tested, and the “growth AUC” value was 0.951. `CNC(=O)Oc1cc(C)cc(C(C)C)c1` was tested, and the “growth AUC” value was 0.969. In the case of `CCOP(=S)(OCC)Oc1cc(Cl)c(SC)cc1Cl`, the “growth AUC” value is reported as 0.997. For `O=[N+]([O-])C(Br)(CO)CO`, the “growth AUC” value was 0.987. In the case of `Cc1c(F)c(F)c(COC(=O)[C@@H]2[C@H](/C=C(\Cl)C(F)(F)F)C2(C)C)c(F)c1F` (mixture of isomers), the “growth AUC” value is reported as 0.943. In the case of `COP(=S)(OC)Oc1ccc(S(C)=O)c(C)c1` (stereo not drawn), the “growth AUC” value is reported as 1.02. In the case of `CCNc1nc(NCC)nc(SC)n1`, the “growth AUC” value is reported as 0.946. In the case of `CC(C)N(C(=O)SCC(Cl)=C(Cl)Cl)C(C)C`, the “growth AUC” value is reported as 1. In the case of `CCOP(=S)(OCC)Oc1ccc([N+](=O)[O-])cc1`, the “growth AUC” value is reported as 0.963. In the case of `CC(C)[C@@H](Nc1ccc(C(F)(F)F)cc1Cl)C(=O)OC(C#N)c1cccc(Oc2ccccc2)c1` (stereo partly drawn), the “growth AUC” value is reported as 1.02. With `Fc1ccc(C2(Cn3cncn3)OC2c2ccccc2Cl)cc1` (stereo not drawn) the “growth AUC” value was 1.01. For `CCCC1COC(Cn2cncn2)(c2ccc(Cl)cc2Cl)O1` (stereo not drawn), the “growth AUC” value was 0.952. For `CCOC(=O)C(O)(c1ccc(Cl)cc1)c1ccc(Cl)cc1`, the “growth AUC” value was 0.872. `CC#Cc1cc(C)nc(Nc2ccccc2)n1` was tested, and the “growth AUC” value was 1.01. In the case of `CC(C)N(Cc1ccccc1)C(=O)C(C)(C)C`, the “growth AUC” value is reported as 0.928. In the case of `O=c1oc2ccccc2c(O)c1C1CC(c2ccc(-c3ccc(Br)cc3)cc2)Cc2ccccc21` (stereo not drawn), the “growth AUC” value is reported as 0.91. `C[N+](C)(C)CCCl.[Cl-]` was tested, and the “growth AUC” value was 1.01.
